From PubChem BioAssay AID1159606 (Sanford-Burnham Center for Chemical Genomics, 2016)
The whole screen tested about 360,000 compounds, of which about 7,300 (2%) were called active. Many of the other results were omitted from the sample, so actives are more common in it than they were. Unmarked numbers belong to inactive results. No stated cut-off is given here; in the data, active means inhibition above about 50%; inactive means the rest.

Experiment: blockers of TWEAK-induced Fn14 reporter activity – luciferase reporter cells, uHTS, primary screen (AID 1159606)
Conditions: TWEAK-stimulated Fn14 reporter cells, luciferase luminescence, 8 h; at 10 µM; active compounds read high
`O=C1NC[C@H](CCCCN2C[C@H](Cc3ccc(O)cc3)N(CC3CCCCC3)C(=O)C2=O)N(CCc2ccccc2)C1=O` showed an inhibition of 2.86%.
In the case of `Cc1ccc(Cc2c(-c3ccco3)nc3ccc(Cl)cn23)cc1`, the inhibition is reported as 48.4%.
For `Cc1noc(C)c1-c1nc(CSc2ccc(Cl)cc2)no1`, the inhibition was -29%.
`COC(=O)c1ccc2nc(-c3cccc(Br)c3)c(Cc3ccccc3C(F)(F)F)n2c1` gave an inhibition of -11.5%.
With `CSc1ncccc1C(=O)Nc1nc2ccc(F)cc2s1` the inhibition was 76.2% (active).
`C[C@@H]1CC2=C(C(=O)OC(C)(C)O2)[C@@H](C2CC2)O1` showed an inhibition of 4.57%.
In the case of `COC[C@@H]1NS(=O)(=O)c2ccc(Br)cc2O[C@H]1c1ccccc1`, the inhibition is reported as 6.78%.
Work on `S=C(Nc1ccccc1)Nc1ccc2ccccc2c1` yielded an inhibition of 0.33%.
`Cc1ccc(OCC(=O)N2CCN(S(=O)(=O)c3ccc(Cl)s3)CC2)cc1C` gave an inhibition of 10.7%.
`Cc1ccc(Cn2cc(CN3CC(N4CCN(C)CC4)CS3(=O)=O)nn2)cc1` (stereo not drawn) gave an inhibition of -2.98%.
With `COc1cccc(/C=C/C(=O)OCC(=O)N2CCN(c3ccccc3)CC2)c1` the inhibition was 77.7% (active).
`CS(=O)(=O)N(CC(=O)N/N=C/c1ccccn1)c1ccc(Oc2ccccc2)cc1` showed an inhibition of 4.09%.
Molecule `O=C(CCl)Nc1ccc(Sc2ccc(NC(=O)CCl)cc2)cc1` has an inhibition of -24.1%.
With `Cc1ccnc(N2C(=O)c3ccccc3C2Nc2ccc3c(c2)OCCO3)c1` (stereo not drawn) the inhibition was 61.2% (active).
For `Cc1ccc(N2CCN(c3ccc(C)cc3)C2c2ccccn2)cc1`, the inhibition was -16.7%.
With `Cc1ccc([C@@H]2CC(=O)[C@@H]3CN(S(=O)(=O)c4ccc(C)cc4)[C@H](c4ccccc4F)C[C@@H]3N2S(=O)(=O)c2ccc(Cl)cc2)cc1` the inhibition was -13.3%.
In the case of `COc1ccc(NC(=O)C2Cc3c(-c4ccc(Cl)cc4)ccnc3O2)cc1` (stereo not drawn), the inhibition is reported as 6.65%.
`COc1cccc(-c2cnc3c(NC(C)=O)cc(-c4cccc(NC(C)=O)c4)cn23)c1` gave an inhibition of -0.58%.
In the case of `CCc1ccccc1OCC(=O)Nc1ccc(C)c(S(=O)(=O)N2CCCCCC2)c1`, the inhibition is reported as 12.8%.
`Cc1ccc(-c2nc(C#N)c(NCCCn3ccnc3)o2)cc1` showed an inhibition of -18.1%.
`Cc1ccc(Oc2cc(NC(=O)CCCn3nc(C)c([N+](=O)[O-])c3C)cc([N+](=O)[O-])c2)cc1` gave an inhibition of 29.9%.
For `O=C(Cc1cccc2ccccc12)NCCC1=CCCCC1`, the inhibition was 99.4% (active).
For `CCCCC(O)C1=C[N+](=O)CC=C1` (stereo not drawn), the inhibition was 39.5%.
`COc1cccc(NS(=O)(=O)c2ccc3[nH]cc(C(=O)NCCCOC(C)C)c(=O)c3c2)c1` showed an inhibition of -0.08%.
With `Cc1ccc(C2Nc3ccccc3C(=O)N2CCN2CCNC2=O)cc1` (stereo not drawn) the inhibition was -6.92%.
`CC1(C)OC(=O)C2=C(C[C@@H](C3CCCCC3)O[C@@H]2c2ccc(Cl)cc2)O1` showed an inhibition of -5.53%.
In the case of `COc1ccc(/C=N/Nc2ccccc2C(=O)O)cc1`, the inhibition is reported as 57% (active).
For `COc1ccc(NC(=O)ON=C2c3ccccc3-c3ccccc32)cc1`, the inhibition was 57.8% (active).
For `COc1cccc(-c2cc(NC(C)=O)c3ncc(-c4cccc(C(C)=O)c4)n3c2)c1`, the inhibition was 12.6%.
`COc1ccc(N2CC(C(=O)N[C@@H](C)C(=O)N3CCCCC3)CC2=O)cc1` (stereo partly drawn) gave an inhibition of -3.79%.
`O=C(Nc1ccccn1)C1CCN(S(=O)(=O)c2ccc3c(c2)OCCO3)CC1` gave an inhibition of -16%.
In the case of `Cc1cc(C)nc(Nc2n[nH]c(-c3ccccc3N)n2)n1`, the inhibition is reported as 53.5% (active).
In the case of `Cc1ccc(NC(=O)CC2S/C(=N/N=C3\CCCc4ccccc43)NC2=O)cc1` (stereo not drawn), the inhibition is reported as 11.1%.
For `O=C(NCC1CCCO1)c1cc2c([nH]c3ccccc32)c(-c2ccc(F)cc2)n1` (stereo not drawn), the inhibition was 51% (active).
Molecule `COC(=O)c1onc(-c2c(OC)cc(OC)cc2OC)c1C(=O)OC` has an inhibition of 10.7%.
With `COc1ccc(NC(=O)CCCC(=O)c2ccccc2)cc1` the inhibition was -22.6%.
`COc1ccc(N(CC(=O)Nc2cc(OC)ccc2OC)S(=O)(=O)c2c(C)noc2C)cc1` gave an inhibition of -0.61%.
With `COc1ccccc1CN1CCNC(=O)C1CC(=O)N(C)CC1CCOCC1` (stereo not drawn) the inhibition was 1.59%.
For `O=C(Nc1nnc(COc2ccccc2)s1)Nc1ccccc1F`, the inhibition was 62.4% (active).
`Cc1cc(Br)ccc1NC(=O)c1sc2ncn(CC(=O)N3CCN(c4ccccn4)CC3)c(=O)c2c1C` gave an inhibition of 9.08%.
For `CN(C)S(=O)(=O)N1CCC(Oc2cccc(C(=O)NCCCC3CCCC3)c2)CC1`, the inhibition was 57.2% (active).
Work on `O=C(Nc1c(Br)cc2c(c1Br)Cc1cc([N+](=O)[O-])ccc1-2)C(Cl)Cl` yielded an inhibition of -30.1%.
For `CSc1nnc(NC(=O)c2nc(S(=O)(=O)Cc3ccc(C)cc3)ncc2Cl)s1`, the inhibition was 92% (active).
`O=C(c1ccc2c(c1)N(Cc1ccc(F)cc1)C(=O)CS2)N1CCOCC1` showed an inhibition of -16.2%.
Molecule `COc1cc(NC(=O)COC(=O)CSc2ccc3ccccc3c2)c(C)cc1[N+](=O)[O-]` has an inhibition of 2.69%.
With `O=S1(=O)CCC(NC(=S)SCc2ccccc2Br)C1` (stereo not drawn) the inhibition was 54.2% (active).
Work on `CC1=NN(C(=O)CCCc2ccccc2)C(O)(C(F)(F)F)C1` (stereo not drawn) yielded an inhibition of -10.4%.
Work on `CC1=C(C)CC2C(=O)N(c3cccc4ccccc34)C(=O)C2C1` (stereo not drawn) yielded an inhibition of 11.9%.
For `CC(=O)C1=C(C)NC2=C(C(=O)CC(C)(C)C2)C1C` (stereo not drawn), the inhibition was 16%.
Work on `COCCNc1nc(Nc2ccccc2Cl)c2sc(-c3ccccc3)cc2n1` yielded an inhibition of -18.2%.
Work on `CCOc1ccc(S(=O)(=O)NCC2CCCO2)cc1` (stereo not drawn) yielded an inhibition of -13.5%.
`CCN1C(=O)N[C@@H](c2ccccc2)[C@H](C(C)=O)[C@H]1C` gave an inhibition of -0.1%.
With `Cc1ccc2nc(-c3ccco3)c(Cc3cccc(Cl)c3)n2c1` the inhibition was 10.4%.
For `N/C(Cc1ccc([N+](=O)[O-])cc1)=N\OC(=O)COc1ccc2ccccc2c1`, the inhibition was -1.78%.
Molecule `Cc1ccc(-c2nc3ccc(Br)cn3c2Cc2ccccc2C(F)(F)F)cc1` has an inhibition of 5.76%.
With `CNC(=O)NCCN1CCCC1=O` the inhibition was -16.3%.
`O=S(=O)(Cc1ccc(Cl)cc1Cl)c1ccc(Cl)cc1` showed an inhibition of 12.1%.
Molecule `Cc1ccccc1S(=O)(=O)N1[C@@H](c2cccc(Cl)c2)C(C(=O)OC(C)(C)C)=CC[C@H]1c1ccc(Cl)cc1` has an inhibition of -24.3%.
For `CCCOc1ccc(F)cc1-c1cc(C(=O)Nc2ccc(F)c(Cl)c2)[nH]n1`, the inhibition was 76.2% (active).
With `FC(F)(F)Oc1ccc(-c2cn3cccnc3n2)cc1` the inhibition was -15.1%.
`CC(Oc1ccc(Cl)cc1)c1ccnn1S(C)(=O)=O` (stereo not drawn) gave an inhibition of 8.92%.
In the case of `O=C(NNS(=O)(=O)c1ccccc1)c1cnn(-c2ccc(Cl)cc2)c1C(F)(F)F`, the inhibition is reported as 4.65%.
`O=C(Nc1ccc(S(=O)(=O)N2CCCCCC2)cc1)c1c(F)cccc1F` showed an inhibition of 2.17%.
For `CC(C)(C)n1ncc2c(=O)n(Cc3ccc(Cl)cc3)cnc21`, the inhibition was 68.2% (active).
Work on `c1ccc2c(C[n+]3csc4ccccc43)cccc2c1` yielded an inhibition of -11.1%.
In the case of `COc1ccc(CCNC(=O)COC(=O)Cc2cc(OC)c(OC)c(OC)c2)cc1`, the inhibition is reported as -9.86%.
With `COc1ccc(Cl)cc1S(=O)(=O)N1CCC(O)(c2ccc(Cl)cc2)CC1` the inhibition was -6.82%.
`Cc1cc(=O)oc2c3c(cc(OCC(=O)NCC(O)c4ccccc4)c12)OC(C)(C)CC3` (stereo not drawn) showed an inhibition of -0.31%.
`COc1ccc(C)cc1NC(=O)NCCCCc1ccccc1` gave an inhibition of -2.36%.
In the case of `CCCCNC(=O)OC1CC2CC1[C@H]1CCCCN1C2=O` (stereo partly drawn), the inhibition is reported as 7.93%.
`O=C(CN1CCN(S(=O)(=O)c2ccc(F)cc2)CC1)NC1CC1` gave an inhibition of 0.09%.
With `Cc1cccc(NC(=S)NCCc2ccc(Cl)cc2)c1C` the inhibition was 72% (active).
`CCc1oc(-c2ccc(OC)cc2)c(C(=O)OCCCCCO)c1C(C)OCCO` (stereo not drawn) showed an inhibition of -8.4%.
Work on `O=C(NC1CC1)c1ccc(-c2ccccc2)cc1` yielded an inhibition of -4.49%.
Work on `COC(=O)[C@]12CCCCC=C1N(CCC1=CCCCC1)C(=O)[C@H](CC(=O)N1CCSCC1)C2` yielded an inhibition of -9.15%.
In the case of `CCc1ccccc1NC(=O)/C(=C/c1ccccc1)c1ccccc1`, the inhibition is reported as -19.8%.
Molecule `O=C(NCc1ccc(F)cc1)c1cc(C2CCCCN2C(=O)C2CCCCC2)on1` (stereo not drawn) has an inhibition of 32.6%.
With `CC(OC(=O)Cc1ccc(F)cc1)C(=O)N1CCc2ccccc21` (stereo not drawn) the inhibition was -3.73%.
In the case of `COc1ccc(S(=O)(=O)N2CN(CCc3ccc(OC)c(OC)c3)c3nc4ccccc4nc32)cc1`, the inhibition is reported as 14%.
Molecule `O=C(/C=C/Sc1ncn[nH]1)c1ccc(Cl)cc1` has an inhibition of 46.2%.
Work on `CC1(C(=O)NS(=O)(=O)c2ccc(C#N)cc2)CCN1C(=O)CC1CCCC1` (stereo not drawn) yielded an inhibition of 1.67%.
`Cc1onc(-c2ccccc2Cl)c1C(=O)OCc1nnc(-c2ccccc2)o1` showed an inhibition of -0.22%.
For `CCOC(=O)C(=O)C1C(=O)Nc2ccccc21` (stereo not drawn), the inhibition was 6.46%.
Molecule `O=C1NC[C@H](CCCCN2C[C@H](Cc3ccc(O)cc3)N(CCc3ccccc3)C(=O)C2=O)N(CCc2ccccc2)C1=O` has an inhibition of 13.5%.
For `Cc1ccc(-c2cn3cc([N+](=O)[O-])ccc3n2)cc1`, the inhibition was 76.3% (active).
Work on `COc1ccc(CNC(=O)c2cc(C(=O)C3CC3)c[nH]2)cc1` yielded an inhibition of -10.9%.
With `CC1CCN(C(=O)c2ccc(S(=O)(=O)Cc3cc(F)ccc3F)c([N+](=O)[O-])c2)CC1` the inhibition was 83.4% (active).
In the case of `O=S1(=O)CCOC[C@H](CC2CCCCC2)N1Cc1ccc(F)cc1`, the inhibition is reported as 3.84%.
